The values below come from PubChem BioAssay.

Active and inactive are the calls of the source.

The target of the experiment is Homeobox protein Hox-A13 (Mus musculus) (UniProt Q62424). Kind of experiment: disruptors of Hoxa13 oligonucleotide interaction – biochemical, fluorescence polarization, labeled oligonucleotide, primary screen (AID 1185). Particulars: Hoxa13:DNA binding, 15 min, higher = more signal, called active from +8 up or from −8 down. Background: Polarisation of emitted light reports the rotation of a fluorescent probe.
Homeobox protein Hox-A13 (Mus musculus), sequence (Q62424 whole entry, looked up): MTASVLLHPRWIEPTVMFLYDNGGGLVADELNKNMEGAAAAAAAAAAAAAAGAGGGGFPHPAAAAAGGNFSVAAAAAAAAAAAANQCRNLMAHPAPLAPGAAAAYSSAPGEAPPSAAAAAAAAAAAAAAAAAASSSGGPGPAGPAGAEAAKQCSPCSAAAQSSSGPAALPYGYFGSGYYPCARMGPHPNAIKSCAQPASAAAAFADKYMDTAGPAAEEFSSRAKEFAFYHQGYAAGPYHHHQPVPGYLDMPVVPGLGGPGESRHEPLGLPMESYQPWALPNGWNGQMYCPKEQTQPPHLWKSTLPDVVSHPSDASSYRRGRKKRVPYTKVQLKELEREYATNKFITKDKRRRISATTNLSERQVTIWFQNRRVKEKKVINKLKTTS
Consider `Cc1ccc(S[C@]2(C(=O)NCc3ccccc3)CC(=O)N(Cc3ccccc3C(F)(F)F)[C@@H]2c2ccc(CO)cc2I)cc1`, for which the z-score is -2.23 (inactive).

With `C=CCNC(=O)[C@@H]1[C@H]2C(=O)O[C@H](c3ccccc3)[C@H](c3ccccc3)N2[C@H](c2ccc(OCCO)cc2)[C@@]12C(=O)Nc1ccc(C#CC3=CCCCC3)cc12`, the z-score is 1.89 (inactive).

Take `Cc1ccc(S[C@]2(C(=O)NCc3ccccc3)CC(=O)N(Cc3ccccc3Cl)[C@@H]2c2ccc(CO)cc2)cc1`: the z-score is -2.65 (inactive). The figure for `COc1cccc(C)c1NC(=O)O[C@H]1[C@H](OC(=O)Nc2ccccc2-c2ccccc2)[C@@H](OC(=O)Nc2ccccc2-c2ccccc2)[C@@H](OC)O[C@@H]1CO` is -3.57 (inactive).

Regarding `Cc1ccc(N2C(=O)c3ccccc3[C@@H](C(=O)NCCN3CCOCC3)[C@@H]2c2ccc(CO)cc2)nc1`, the z-score was -1.67 (inactive). With `C=CC[C@@]1(C(=O)NCCCOC)N=C(c2ccc(OCCCO)cc2)O[C@@H]1c1ccccc1CN=[N+]=[N-]`, the z-score was -5.2 (inactive). With `CC(=O)NCCCC[C@@H]1NC(=O)[C@H]2C[C@@H](C(=O)NCCCCCN)[C@@H](c3ccc(O)cc3)N2C1=O` the figure was -2.29 (inactive); with `C=C(COC)C(=O)CC[C@H](OC(C)=O)c1ccc(CO)o1`, -4.72 (inactive); with `Cc1cccc([C@H]2C[C@H]3C(Br)=C[C@@]2(CO)C(=O)[C@]32CO2)c1`, -1.41 (inactive). The figure for `[N-]=[N+]=NCc1ccccc1[C@H]1OC(c2ccc(OCCCO)cc2)=N[C@@]1(Cc1ccccc1N=[N+]=[N-])C(N)=O` is -6.25 (inactive); for `COc1ccc(C(O)C2C=CC3C(=O)N(c4ccccc4)C(=O)C3N2Nc2ccccc2F)c2ccccc12` (configuration not stated) it is -3.14 (inactive); for `CN1C(=O)C2C=CC(C(O)COCc3ccccc3)N(Nc3ccc([N+](=O)[O-])cc3[N+](=O)[O-])C2C1=O` (configuration not stated) it is -4.41 (inactive). With `O=C1O[C@@H](c2ccccc2)[C@@H](c2ccccc2)N2[C@@H](c3ccccc3OCCO)[C@]3(C(=O)Nc4ccc(C#CC5(O)CCCCCC5)cc43)[C@@H](C(=O)N3CCCCCCC3)[C@H]12` the figure was 4.83 (inactive). In the case of `COC(=O)Cn1c(C(=O)N(C)C)cc2c1C[C@H]1CN(C(=O)c3ccccc3)[C@@](Cc3ccccc3)(C(=O)OC)[C@@H]21`, the z-score is -4.29 (inactive). As for `CCCCCCc1nc(Cc2cc(OC)c(OC)c(OC)c2)c(C)c2c1[Si](C(C)C)(C(C)C)OC2`, the z-score was -1.45 (inactive). The figure for `Cc1ccc(S[C@]2(C(=O)NC(C)C)CC(=O)N(Cc3ccccc3)[C@@H]2c2ccc(CO)cc2)cc1` is -1.54 (inactive); for `CC(C)[Si](C#Cc1ccccc1)(O[C@H](c1ccccc1)c1cn(Cc2ccccc2)nn1)C(C)C` it is -1.11 (inactive); for `CCOC(=O)C[C@H]1[C@H](OC(=O)c2cc3ccccc3oc2=O)[C@@H](NC(=O)c2ccc(-c3ccccc3)cc2)c2cc(OCCCO)ccc2N1C(=O)Cc1ccc(OC)cc1` it is -3.12 (inactive). The figure for `CC(C)(C)OC(=O)CC[C@@]1(C(=O)N2CCOCC2)N=C(c2ccc(OCCCO)cc2)O[C@@H]1c1ccccc1CN=[N+]=[N-]` is -4.94 (inactive); for `CC[C@@H]1C=C(C(=O)O)[C@H](c2cccc(Cl)c2)N1S(=O)(=O)c1ccc(C)cc1` it is -3.71 (inactive). The figure for `COC(=O)[C@H](Cc1ccccc1)N1CC(C)(OC)O[C@@H](Cc2ccccc2)[C@H]1/C=C/C1CC1` (some centres not stated) is -4.77 (inactive); for `CO[C@H]1O[C@H](CO)[C@@H](OC(=O)Nc2ccccc2)[C@@H]2OC(=O)[C@@H](Cc3ccccc3)C/C=C/C[C@H](Cc3ccccc3)C(=O)O[C@@H]12` it is -0.539 (inactive).

Regarding `CCCCC=C[C@@H](NC(=O)C(C)(C)C)c1ccccc1`, the z-score was -0.258 (inactive). With `COc1ccc([Si](C)(C)[C@H]2[C@H](CC(=O)N3CCC[C@H]3CO)O[C@@]3(C(=O)N(Cc4cccc(N5CCCCC5=O)c4)c4ccccc43)[C@@H]2C)cc1` the figure was -3.23 (inactive); with `O=C(NCC(F)(F)F)[C@@H]1c2ccccc2C(=O)N(Cc2cc(C(F)(F)F)cc(C(F)(F)F)c2)[C@H]1c1ccc(CO)cc1`, -2.44 (inactive); with `CN1C(=O)C2C(C1=O)C1C=C(CCCO)C2C(C2CC2)N1C` (configuration not stated), -6.6 (inactive). The figure for `C=CCNC(=O)[C@@H]1[C@H]2C(=O)O[C@H](c3ccccc3)[C@H](c3ccccc3)N2[C@H](c2ccc(O)cc2)[C@@]12C(=O)N(C(=O)OCCOC)c1ccc(C#CCC(C(=O)OC)C(=O)OC)cc12` is -1.28 (inactive).
